Each target was assayed with C#CCNC(=O)CCSSCCC(=O)NCCc1ccc(C=O)c(C=O)c1 (assay: lysine labeling ratio R10:1 (500 µM / 50 µM probe), SILAC-ABPP in living cells; higher = lower intrinsic lysine reactivity toward the probe, active = 2 or less). Conditions: HeLa; probe concentrations 500 vs 50 µM.
Procedure, shortened: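 Measurements came from LC-MS/MS on a TIMS-TOF Pro of mixed SILAC light and heavy HeLa lysates after click to biotin-azide, trypsin digestion, neutravidin capture, DTT release and alkylation. Before lysis, the living cells sat in PBS at room temperature with 50 µM or 500 µM of an alkyne-tagged, disulfide-linked lysine probe, and labels were swapped forward and reverse. R per lysine is the median across both swap directions of the filtered median high-probe/low-probe MS1 peptide ratio. The cap is 20.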

Chain of UniProt Q00610 (Q00610 whole entry): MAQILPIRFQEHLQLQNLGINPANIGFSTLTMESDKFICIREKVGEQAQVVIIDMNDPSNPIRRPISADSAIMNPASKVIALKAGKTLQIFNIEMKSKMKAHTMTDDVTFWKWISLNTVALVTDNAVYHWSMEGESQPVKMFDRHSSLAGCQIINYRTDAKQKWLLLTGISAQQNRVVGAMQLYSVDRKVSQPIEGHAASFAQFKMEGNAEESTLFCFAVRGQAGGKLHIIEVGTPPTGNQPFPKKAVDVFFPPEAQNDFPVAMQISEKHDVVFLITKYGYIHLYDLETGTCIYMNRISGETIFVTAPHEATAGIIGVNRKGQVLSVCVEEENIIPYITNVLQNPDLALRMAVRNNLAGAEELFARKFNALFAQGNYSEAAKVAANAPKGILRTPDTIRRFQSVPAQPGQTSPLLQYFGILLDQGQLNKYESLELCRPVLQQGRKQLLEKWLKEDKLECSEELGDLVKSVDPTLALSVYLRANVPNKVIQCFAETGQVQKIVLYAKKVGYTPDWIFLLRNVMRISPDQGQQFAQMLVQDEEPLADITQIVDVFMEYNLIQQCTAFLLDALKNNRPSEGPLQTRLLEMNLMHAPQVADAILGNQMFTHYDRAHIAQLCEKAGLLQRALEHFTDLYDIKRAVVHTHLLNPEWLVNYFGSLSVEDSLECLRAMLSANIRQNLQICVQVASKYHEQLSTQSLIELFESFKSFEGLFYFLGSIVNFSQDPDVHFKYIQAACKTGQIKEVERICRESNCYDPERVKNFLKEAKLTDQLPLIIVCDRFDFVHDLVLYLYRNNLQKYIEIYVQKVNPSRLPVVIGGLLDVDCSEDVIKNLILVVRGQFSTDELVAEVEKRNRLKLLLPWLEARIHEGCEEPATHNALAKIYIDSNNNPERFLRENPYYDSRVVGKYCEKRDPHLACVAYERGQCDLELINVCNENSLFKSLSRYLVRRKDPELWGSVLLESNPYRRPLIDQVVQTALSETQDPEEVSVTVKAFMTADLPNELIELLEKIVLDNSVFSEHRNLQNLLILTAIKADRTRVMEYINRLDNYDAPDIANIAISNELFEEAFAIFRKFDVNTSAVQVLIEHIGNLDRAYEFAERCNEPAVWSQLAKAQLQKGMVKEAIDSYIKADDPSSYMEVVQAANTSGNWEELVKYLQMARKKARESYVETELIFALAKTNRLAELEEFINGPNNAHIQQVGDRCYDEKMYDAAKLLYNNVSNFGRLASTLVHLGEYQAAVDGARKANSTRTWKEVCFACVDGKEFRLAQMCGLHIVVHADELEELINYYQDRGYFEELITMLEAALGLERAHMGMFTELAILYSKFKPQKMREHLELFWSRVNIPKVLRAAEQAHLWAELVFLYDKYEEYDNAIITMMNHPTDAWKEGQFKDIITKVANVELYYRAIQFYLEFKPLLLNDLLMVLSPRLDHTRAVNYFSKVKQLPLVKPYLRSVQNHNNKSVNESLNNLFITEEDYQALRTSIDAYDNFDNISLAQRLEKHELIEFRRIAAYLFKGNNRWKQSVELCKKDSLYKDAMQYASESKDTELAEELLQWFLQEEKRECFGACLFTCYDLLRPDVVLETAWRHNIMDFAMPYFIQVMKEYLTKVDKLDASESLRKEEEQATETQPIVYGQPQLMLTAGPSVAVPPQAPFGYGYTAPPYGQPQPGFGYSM
Chain of UniProt Q15286 (Q15286 whole entry): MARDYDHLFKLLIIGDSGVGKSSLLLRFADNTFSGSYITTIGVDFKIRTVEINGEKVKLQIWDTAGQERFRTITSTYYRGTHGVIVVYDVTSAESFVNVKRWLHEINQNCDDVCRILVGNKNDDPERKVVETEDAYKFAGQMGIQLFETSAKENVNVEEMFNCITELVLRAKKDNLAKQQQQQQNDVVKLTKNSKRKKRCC
Chain of UniProt P32119 (P32119 whole entry): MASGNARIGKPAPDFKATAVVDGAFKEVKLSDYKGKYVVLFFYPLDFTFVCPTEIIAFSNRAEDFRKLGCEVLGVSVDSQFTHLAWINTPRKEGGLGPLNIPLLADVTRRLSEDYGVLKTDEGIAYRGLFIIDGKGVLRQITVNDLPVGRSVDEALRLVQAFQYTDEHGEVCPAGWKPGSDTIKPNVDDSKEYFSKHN
Chain of UniProt Q01082 (Q01082 whole entry): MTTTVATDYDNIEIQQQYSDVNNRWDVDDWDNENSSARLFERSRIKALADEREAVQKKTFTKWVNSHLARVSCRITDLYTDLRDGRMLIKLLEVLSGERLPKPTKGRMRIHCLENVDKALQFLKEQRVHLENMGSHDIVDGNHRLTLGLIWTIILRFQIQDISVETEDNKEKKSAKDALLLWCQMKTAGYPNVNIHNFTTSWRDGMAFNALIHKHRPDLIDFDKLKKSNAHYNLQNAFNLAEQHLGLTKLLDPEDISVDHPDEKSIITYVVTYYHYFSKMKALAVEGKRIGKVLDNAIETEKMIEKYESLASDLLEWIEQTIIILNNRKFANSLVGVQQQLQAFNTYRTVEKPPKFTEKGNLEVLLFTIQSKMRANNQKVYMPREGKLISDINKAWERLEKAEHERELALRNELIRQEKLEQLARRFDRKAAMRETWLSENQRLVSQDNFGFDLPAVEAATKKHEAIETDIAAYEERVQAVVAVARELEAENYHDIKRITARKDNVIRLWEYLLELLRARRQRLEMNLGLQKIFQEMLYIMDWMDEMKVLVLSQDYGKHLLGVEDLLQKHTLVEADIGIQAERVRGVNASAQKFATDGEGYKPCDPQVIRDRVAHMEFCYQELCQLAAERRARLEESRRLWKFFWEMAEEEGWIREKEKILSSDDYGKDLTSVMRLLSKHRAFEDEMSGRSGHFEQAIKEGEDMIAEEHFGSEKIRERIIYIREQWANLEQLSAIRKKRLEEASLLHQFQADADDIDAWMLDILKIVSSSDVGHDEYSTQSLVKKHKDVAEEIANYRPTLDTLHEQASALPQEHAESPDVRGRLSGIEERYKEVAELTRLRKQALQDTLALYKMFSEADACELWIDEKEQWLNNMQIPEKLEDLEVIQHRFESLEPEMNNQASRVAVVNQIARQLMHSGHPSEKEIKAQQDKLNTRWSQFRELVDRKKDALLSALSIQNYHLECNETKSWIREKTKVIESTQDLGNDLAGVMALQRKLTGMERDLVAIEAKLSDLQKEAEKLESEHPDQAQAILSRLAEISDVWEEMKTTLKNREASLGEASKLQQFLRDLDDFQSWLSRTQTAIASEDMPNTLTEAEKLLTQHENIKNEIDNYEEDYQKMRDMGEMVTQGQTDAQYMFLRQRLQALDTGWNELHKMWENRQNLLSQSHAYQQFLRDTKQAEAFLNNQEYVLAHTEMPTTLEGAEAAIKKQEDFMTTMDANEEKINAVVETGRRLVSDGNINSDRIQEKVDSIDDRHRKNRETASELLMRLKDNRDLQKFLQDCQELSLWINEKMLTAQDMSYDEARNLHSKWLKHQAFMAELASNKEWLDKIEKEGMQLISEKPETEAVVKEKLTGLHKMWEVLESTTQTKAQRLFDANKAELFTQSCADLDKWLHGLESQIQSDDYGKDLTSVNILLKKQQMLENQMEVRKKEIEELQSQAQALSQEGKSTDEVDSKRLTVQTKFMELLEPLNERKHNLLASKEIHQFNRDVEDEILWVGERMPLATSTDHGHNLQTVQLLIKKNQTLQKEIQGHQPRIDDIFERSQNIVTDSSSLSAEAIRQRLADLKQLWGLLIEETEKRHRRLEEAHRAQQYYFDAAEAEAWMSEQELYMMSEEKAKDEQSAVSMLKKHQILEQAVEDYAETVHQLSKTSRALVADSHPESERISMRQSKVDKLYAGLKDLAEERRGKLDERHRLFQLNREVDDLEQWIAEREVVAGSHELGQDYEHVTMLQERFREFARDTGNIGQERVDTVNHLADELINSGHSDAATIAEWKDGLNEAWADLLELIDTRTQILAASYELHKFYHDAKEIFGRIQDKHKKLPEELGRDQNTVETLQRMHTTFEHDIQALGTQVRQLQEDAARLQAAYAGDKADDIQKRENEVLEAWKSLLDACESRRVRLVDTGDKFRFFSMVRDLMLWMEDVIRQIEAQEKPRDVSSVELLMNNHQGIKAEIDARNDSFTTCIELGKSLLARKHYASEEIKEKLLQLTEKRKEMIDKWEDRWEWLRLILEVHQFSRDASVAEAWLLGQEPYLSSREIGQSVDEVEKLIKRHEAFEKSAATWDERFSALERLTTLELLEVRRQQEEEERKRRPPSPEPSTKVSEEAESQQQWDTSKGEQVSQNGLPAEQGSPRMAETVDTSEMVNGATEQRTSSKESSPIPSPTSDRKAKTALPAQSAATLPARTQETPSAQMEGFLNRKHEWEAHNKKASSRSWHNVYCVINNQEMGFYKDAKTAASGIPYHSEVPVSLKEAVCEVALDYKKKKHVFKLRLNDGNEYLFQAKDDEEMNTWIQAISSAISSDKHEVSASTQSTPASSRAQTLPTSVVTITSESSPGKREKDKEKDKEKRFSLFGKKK
Chain of UniProt P27105 (P27105 whole entry): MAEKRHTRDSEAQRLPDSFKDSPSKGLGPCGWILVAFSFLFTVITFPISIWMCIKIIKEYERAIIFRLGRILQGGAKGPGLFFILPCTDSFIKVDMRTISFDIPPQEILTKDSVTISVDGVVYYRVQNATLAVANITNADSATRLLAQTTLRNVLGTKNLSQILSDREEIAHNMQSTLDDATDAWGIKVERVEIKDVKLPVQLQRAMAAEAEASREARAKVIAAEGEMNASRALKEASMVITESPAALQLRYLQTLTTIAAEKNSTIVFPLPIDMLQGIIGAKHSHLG
Chain of UniProt P22087 (P22087 whole entry): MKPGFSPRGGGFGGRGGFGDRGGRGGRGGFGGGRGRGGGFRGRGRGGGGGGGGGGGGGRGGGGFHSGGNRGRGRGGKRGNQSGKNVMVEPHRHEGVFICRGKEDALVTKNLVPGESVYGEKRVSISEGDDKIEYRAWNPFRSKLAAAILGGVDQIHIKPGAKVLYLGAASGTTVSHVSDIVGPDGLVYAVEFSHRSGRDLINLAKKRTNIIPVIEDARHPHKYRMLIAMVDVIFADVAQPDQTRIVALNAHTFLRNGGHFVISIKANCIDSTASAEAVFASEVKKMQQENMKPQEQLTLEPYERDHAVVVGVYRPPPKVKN

Target | lysine labeling ratio R10:1
HSPA9 (lysine site: K567) (UniProt P38646) | 2.96 (inactive)
PRDX2 (lysine site: K92) (UniProt P32119) | 6.57 (inactive)
CD97 (lysine site: K499) (UniProt P48960) | 3.84 (inactive)
PRDX1 (lysine site: K93) (UniProt Q06830) | 4.52 (inactive)
VAPA (lysine site: K211) (UniProt Q9P0L0) | 4.3 (inactive)
EHD2 (lysine site: K32) (UniProt Q9NZN4) | 2.92 (inactive)
UniProt Q15286 (lysine site: K121) | 0.72 (active)
CNN2 (lysine site: K30) (UniProt Q99439) | 4.32 (inactive)
CDH13 (lysine site: K178) (UniProt P55290) | 7.63 (inactive)
UGDH (lysine site: K173) (UniProt O60701) | 1.43 (active)
FAT1 (lysine site: K101) (UniProt Q14517) | 2.6 (inactive)
TAGLN2 (lysine site: K156) (UniProt P37802) | 1.43 (active)
EDIL3 (lysine site: K157) (UniProt O43854) | 3.03 (inactive)
PIEZO1 (lysine site: K113) (UniProt Q92508) | 4.13 (inactive)
IGSF3 (lysine site: K279) (UniProt O75054) | 2.5 (inactive)
HSPA5 (lysine site: K523) (UniProt P11021) | 3.39 (inactive)
ITGA1 (lysine site: K546) (UniProt P56199) | 0.96 (active)
FLNB (lysine site: K976) (UniProt O75369) | 1.86 (active)
CNP (lysine site: K197) (UniProt P09543) | 2.88 (inactive)
PLOD2 (lysine site: K486) (UniProt O00469) | 2.27 (inactive)

Target | lysine labeling ratio R10:1
FLOT1 (lysine site: K285) (UniProt O75955) | 1.67 (active)
STOM (lysine site: K235) (UniProt P27105) | 4.28 (inactive)
PSMA7 (lysine site: K28) (UniProt O14818) | 2.85 (inactive)
MYH9 (lysine site: K1459) (UniProt P35579) | 1.3 (active)
SPTBN1 (lysine site: K832) (UniProt Q01082) | 2.42 (inactive)
XRCC6 (lysine site: K238) (UniProt P12956) | 0.959 (active)
UniProt P46781 (lysine site: K11) | 4.03 (inactive)
UniProt Q15046 (lysine site: K479) | 1.78 (active)
RPL28 (lysine site: K72) (UniProt P46779) | 2.12 (inactive)
RPL5 (lysine site: K48) (UniProt P46777) | 1.91 (active)
SPTAN1 (lysine site: K2205) (UniProt Q13813) | 6.67 (inactive)
TLN1 (lysine site: K147) (UniProt Q9Y490) | 1.5 (active)
IGF1R (lysine site: K221) (UniProt P08069) | 1.51 (active)
FBL (lysine site: K84) (UniProt P22087) | 3.62 (inactive)
NECTIN3 (lysine site: K255) (UniProt Q9NQS3) | 4.2 (inactive)
CLTC (lysine site: K389) (UniProt Q00610) | 5.78 (inactive)
MET (lysine site: K189) (UniProt P08581) | 3.58 (inactive)
TUBA1A (lysine site: K336) (UniProt Q71U36) | 2 (active)
CFL1 (lysine site: K164) (UniProt P23528) | 4.91 (inactive)
CLTC (lysine site: K1516) (UniProt Q00610) | 1.45 (active)
